Assay results taken from PubChem BioAssay (NCATS).
Results filed as inconclusive are left out. Active and inactive are the calls of the source. Calls follow the shape of the dose curve; as a rule, active = well fitted curve in the direction sought with a large enough effect; inconclusive = small, poorly fitted or top-dose-only effect, or another doubt; inactive = no such curve, though single readings can be large; an effect the other way counts as inactive or inconclusive.

Legend:
[1] = P-glycoprotein substrates identified in KB-8-5-11 adenocarcinoma cell line, qHTS therapeutic library screen (AID 1346987); also: nearly all actives have a fitted effect of over 65% in size
Outline: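 Human cervical adenocarcinoma KB-8-5-11 cells, selected in colchicine to over-express P-gp and assayed without it, were exposed for 72 h to titrated compounds. An ATP-based luminescent viability signal gave AC50.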

[2] = tested on: Zika virus NS2B-NS3 protease (unlinked complex); experiment: Primary screen GU Rhodamine qHTS for Zika virus inhibitors: Unlinked NS2B-NS3 protease assay (AID 1347159); also: nearly all actives have a fitted effect of over 60% in size
Outline: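 Percent inhibition came from the 15-min rise in Rhodamine110 fluorescence (1.5 microM substrate, ~15% conversion), normalized to no-inhibitor and no-enzyme wells and Hill-fitted. Unlinked protease, 25 nM, pH 8.0 Tris buffer; compounds up to 114 microM, 15-min preincubation.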

[3] = tested on: Zika virus NS2B-NS3 protease (linked construct); experiment: Primary screen NINDS Rhodamine qHTS for Zika virus inhibitors (AID 1347160); also: nearly all actives have a fitted effect of over 55% in size
Outline: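 Rhodamine110-peptide cleavage (1.5 µM substrate) by 25 nM linked NS2B-NS3 enzyme at pH 8.0 (Tris, Tween 20), after 15 min RT preincubation with compounds; 15-min fluorescence change normalized to controls and Hill-fitted.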
% is scaled to controls: 0 for no effect and ±100 for the full control effect.

Oc1ccccc1-c1cc(-c2ccccc2F)[nH]n1
inactive: Potency [1] | Potency [2] | Potency [3]

O=C(OCC1OC(Oc2ccc(O)cc2COC(=O)C2(O)C(O)CCC(=O)C2OC(=O)C2C=CCC2)C(OC(=O)C2C=CCC2)C(O)C1O)C1C=CCC1 (configuration not stated)
inactive: Potency [1] | Potency [2] | Potency [3]

Cc1cn2cc(CC(=O)N3CCC4(CC3)CN(Cc3ccc(-n5nccn5)cc3Cl)C4)nc2s1
inactive: Potency [1] | Potency [2] | Potency [3]

CC(=O)OC[C@]12[C@@H](OC(=O)c3ccoc3)C[C@@H]3[C@@H](OC(C)=O)[C@]1(OC3(C)C)[C@@](C)(O)C[C@H](OC(=O)c1ccoc1)[C@@H]2OC(=O)c1ccoc1
inactive: Potency [1] | Potency [2] | Potency [3]

O=C(Cc1ccccc1)OC[C@H]1O[C@H](O[C@H]2O[C@H](CO)[C@@H](O)[C@H](O)[C@H]2O)[C@H](O)[C@@H](O)[C@@H]1O
inactive: Potency [1] | Potency [2] | Potency [3]

C/C=C(/C)C(=O)OC1C(OC(C)=O)C23C(O)OC4(CCC5C6(C)CCC(OC7OC(C(=O)O)C(O)C(OC8OC(CO)C(O)C(O)C8OC8OC(C)C(O)C(O)C8OC8OCC(O)C(O)C8O)C7OC7OC(CO)C(O)C(O)C7O)C(C)(C)C6CCC5(C)C4(C)CC2OC(C)=O)C3CC1(C)C (configuration not stated)
inactive: outcome [1] inactive [at 9.29 µM] | activity change, negative = inhibition [2] -1.79% [at 19.1 µM] | Potency [3]

Oc1ccc2c(-c3c(-c4ccccn4)nn4c3CCC4)ccnc2c1
inactive: Potency [1] | Potency [2] | Potency [3]

CC(=O)OC[C@]12[C@H](OC(C)=O)[C@H](OC(=O)c3ccccc3)[C@@H]3[C@@H](OC(C)=O)[C@]1(OC3(C)C)[C@H](C)C[C@H](OC(=O)c1ccccc1)[C@@H]2OC(=O)c1ccccc1
inactive: Potency [1] | Potency [2] | Potency [3]

C=C[C@H]1[C@H](O[C@@H]2O[C@H](CO)[C@@H](O)[C@H](O)[C@H]2O)OC=C(C(=O)OC)[C@H]1CCO
inactive: Potency [1] | Potency [2] | Potency [3]

COC(=O)Cn1nc(-c2cccc(OC)c2)c2ccccc21
inactive: Potency [1] | Potency [2] | Potency [3]

Nc1ccc(-n2nc(C(F)(F)F)cc2C(F)(F)F)cc1
inactive: Potency [1] | Potency [2] | Potency [3]

CC1(C)CC[C@]2(C(=O)O)CC[C@]3(C)C(=CCC4[C@@]5(C)C(=O)C[C@H](O)[C@@](C)(CO)C5CC[C@]43C)[C@@H]2C1 (some centres not stated)
inactive: Potency [1] | Potency [2] | Potency [3]

C[C@]1(OC(=O)/C=C/c2ccc(O)cc2)C[C@@H](O)[C@]2(O)C=CO[C@@H](O[C@@H]3O[C@H](CO)[C@@H](O)[C@H](O)[C@H]3O)C12 (some centres not stated)
inactive: Potency [1] | Potency [2] | Potency [3]

CN1CCc2cc(Cl)c(O)cc2[C@@H](c2cccc3c2OCC3)C1
inactive: Potency [1] | Potency [2] | Potency [3]

C=C1CC[C@]2(C(=O)O[C@@H]3O[C@H](CO)[C@@H](O)[C@H](O)[C@H]3O)CC[C@]3(C)C(=CCC4[C@@]5(C)C[C@H](O)[C@@H](O[C@@H]6O[C@H](C(=O)O)[C@@H](O)[C@H](O)[C@H]6O)[C@](C)(C=O)C5CC[C@]43C)C2C1 (some centres not stated)
inactive: outcome [1] inactive [at 9.29 µM] | Potency [2] | Potency [3]

COc1ccc(CC(=O)NCc2ccccc2-c2ccccc2C(=O)NCCc2cccnc2)cc1
inactive: Potency [1] | Potency [2] | Potency [3]

CC[C@H]1OC(=O)[C@H](C)[C@@H](O[C@H]2C[C@@](C)(OC)[C@@H](O)[C@H](C)O2)C(C)[C@@H](O[C@@H]2O[C@H](C)C[C@H](N(C)C)[C@H]2O)[C@](C)(O)C[C@@H](C)CN(C)[C@H](C)[C@@H](O)[C@]1(C)O (some centres not stated)
inactive: Potency [1] | Potency [2] | Potency [3]

CC(=O)c1ccc(O[C@@H]2O[C@H](CO[C@@H]3OC[C@@H](O)[C@H](O)[C@H]3O)[C@@H](O)[C@H](O)[C@H]2O)cc1
inactive: Potency [1] | Potency [2] | Potency [3]

COc1cc(C(CO)C(OC2OC(CO)C(O)C(O)C2O)c2ccc(O)c(OC)c2)ccc1O (configuration not stated)
inactive: Potency [1] | Potency [2] | Potency [3]

O=C(/C=C/c1ccccc1)O[C@@H]1[C@@H](CO)O[C@@](CO)(O[C@H]2O[C@H](CO)[C@@H](O)[C@H](O)[C@H]2O)[C@H]1O
inactive: Potency [1] | Potency [2] | Potency [3]

CC(C)[C@@](O)(c1ccc2cc(OC(F)F)c(OC(F)F)cc2c1)c1cn[nH]n1
inactive: Potency [1] | Potency [2] | Potency [3]

Fc1ccccc1-c1nc2ccn(Cc3ccc(-c4ccc(C(F)(F)F)cc4C(F)(F)F)nn3)cc-2n1
inactive: Potency [1] | Potency [2] | Potency [3]

O=C(O)c1ccnc(-c2cc(C(=O)NCCc3ccccc3)ccn2)c1
inactive: Potency [1] | Potency [2] | Potency [3]

CC1(C)C(=O)N2c3ccccc3C(O)(CC(C(=O)O)n3cnc4ccccc4c3=O)C2N1O (configuration not stated)
inactive: Potency [1] | Potency [2] | Potency [3]
